Measurements from PubChem BioAssay (NCI).
Compounds without any hit were thinned out: in the full panel of roughly 83,000, 20% have a hit.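 Percent growth is the endpoint: 0 to 100 indicates growth inhibition (40 means 60% inhibition), 0 means no net growth, and negative values indicate cell death.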 Calls of active or inactive are those of the source. How the source made its calls: active means growth percent below 10; inactive means the rest.

Experiments:
Assay in all cases: NCI-60 one-dose screen, 48 h (100 = growth as untreated, 0 = no growth, -100 = all killed)
Conditions in all cases: 10 µM unless noted
HCT-15 colon = test system: HCT-15 colon
HT29 colon = test system: HT29 colon
SNB-75 CNS = test system: SNB-75 CNS
SNB-19 CNS = test system: SNB-19 CNS
U251 CNS = test system: U251 CNS
PC-3 prostate = test system: PC-3 prostate
SK-MEL-5 melanoma = test system: SK-MEL-5 melanoma
UACC-62 melanoma = test system: UACC-62 melanoma
LOX IMVI melanoma = test system: LOX IMVI melanoma
SK-MEL-28 melanoma = test system: SK-MEL-28 melanoma
SN12C renal = test system: SN12C renal
UO-31 renal = test system: UO-31 renal
TK-10 renal = test system: TK-10 renal
ACHN renal = test system: ACHN renal
CAKI-1 renal = test system: CAKI-1 renal
A498 renal = test system: A498 renal
CCRF-CEM leukemia = test system: CCRF-CEM leukemia
MOLT-4 leukemia = test system: MOLT-4 leukemia
SK-MEL-2 melanoma = test system: SK-MEL-2 melanoma
EKVX NSCLC = test system: EKVX NSCLC

Measured: growth

COc1ccc(C2CC(c3cccc(Nc4ccnc5cc(Cl)ccc45)c3)=NN2c2ccccc2)cc1 (stereo not given)
inactive: HCT-15 colon 46.6% | HT29 colon 60.8% | SNB-75 CNS 62.5% | SNB-19 CNS 78.3% | U251 CNS 65.4% | PC-3 prostate 67.5% | SK-MEL-5 melanoma 39.1% | UACC-62 melanoma 29.5% | LOX IMVI melanoma 49% | SK-MEL-28 melanoma 84.9% | SN12C renal 81.3% | UO-31 renal 77.4% | TK-10 renal 111% | ACHN renal 58.8% | CAKI-1 renal 19.9% | A498 renal 55.7% | CCRF-CEM leukemia 57.9% | MOLT-4 leukemia 64.3%

Cc1ccc(C2CC(c3cccs3)=NN2c2ccc(S(N)(=O)=O)cc2)s1 (stereo not given)
inactive: HCT-15 colon 80.8% | HT29 colon 86.5% | SNB-75 CNS 74.5% | SNB-19 CNS 84.8% | U251 CNS 78.5% | PC-3 prostate 56.4% | SK-MEL-5 melanoma 65.7% | UACC-62 melanoma 44.1% | LOX IMVI melanoma 104% | SK-MEL-28 melanoma 64.9% | SN12C renal 98.3% | UO-31 renal 75.8% | TK-10 renal 94.8% | ACHN renal 91.9% | CAKI-1 renal 86.7% | A498 renal 89.9% | CCRF-CEM leukemia 80.6% | MOLT-4 leukemia 89.2%

CCCCCNCCCCCNc1cc(OC)cc2cccnc12
inactive: HCT-15 colon 88.6% | HT29 colon 64.2% | SNB-75 CNS 61.7% | SNB-19 CNS 94.1% | U251 CNS 79.8% | PC-3 prostate 69.6% | SK-MEL-5 melanoma 31.1% | UACC-62 melanoma 75.3% | LOX IMVI melanoma 95.5% | SK-MEL-28 melanoma 91.9% | SN12C renal 92.7% | UO-31 renal 46% | TK-10 renal 78.7% | ACHN renal 94.3% | A498 renal 75% | CCRF-CEM leukemia 95.2%

NS(=O)(=O)c1ccc(N2N=C(c3ccc(Br)cc3)CC2c2cn(-c3ccccc3)nc2-c2ccc(Cl)cc2)cc1 (stereo not given)
inactive: HCT-15 colon 78.7% | HT29 colon 76.6% | SNB-75 CNS 92.4% | SNB-19 CNS 96% | U251 CNS 86.9% | PC-3 prostate 73.3% | SK-MEL-5 melanoma 99.7% | UACC-62 melanoma 82.5% | LOX IMVI melanoma 88% | SK-MEL-28 melanoma 108% | SN12C renal 78.6% | TK-10 renal 112% | ACHN renal 86.5% | CAKI-1 renal 89% | A498 renal 113% | CCRF-CEM leukemia 70.8% | MOLT-4 leukemia 74.8%

Clc1ccc(-c2nc(Br)cn3ccnc23)cc1
inactive: HCT-15 colon 86.1% | HT29 colon 87.6% | SNB-75 CNS 91% | SNB-19 CNS 82.5% | U251 CNS 78.2% | PC-3 prostate 81.6% | SK-MEL-5 melanoma 80.7% | UACC-62 melanoma 77.4% | LOX IMVI melanoma 77.8% | SK-MEL-28 melanoma 100% | SN12C renal 86.5% | UO-31 renal 40.3% | TK-10 renal 85.7% | CAKI-1 renal 73% | A498 renal 76.6% | CCRF-CEM leukemia 92.8% | MOLT-4 leukemia 78.9%

CC[C@H](Nc1nc(C)nc(N)c1C#N)c1nc2cccc(NCc3ccc(C(=O)NO)cc3)c2c(=O)n1-c1ccccc1
inactive: HCT-15 colon 21% | HT29 colon 14.8% | SNB-19 CNS 17.6% | SK-MEL-2 melanoma 67.2% | EKVX NSCLC 12.7%
active: SNB-75 CNS 7.85% | U251 CNS 1.03% | PC-3 prostate 8.89% | SK-MEL-5 melanoma -20.4% | UACC-62 melanoma 4.19% | LOX IMVI melanoma -59.6% | SN12C renal 7.89% | UO-31 renal -12.5% | TK-10 renal 2% | ACHN renal 2.03% | CAKI-1 renal -11.1% | A498 renal -27.1% | CCRF-CEM leukemia 6.17% | MOLT-4 leukemia 2.8%

COc1cc(CN2CCO[C@H](COc3cccc(F)c3)C2)ccc1Cl
inactive: HCT-15 colon 26.3% | HT29 colon 42.6% | SNB-75 CNS 45% | SNB-19 CNS 29.8% | U251 CNS 27.5% | PC-3 prostate 27.8% | SK-MEL-5 melanoma 37.7% | UACC-62 melanoma 44.7% | LOX IMVI melanoma 50.7% | SK-MEL-2 melanoma 31% | EKVX NSCLC 46.3% | SN12C renal 29.3% | UO-31 renal 45.6% | TK-10 renal 46.9% | ACHN renal 53.9% | CAKI-1 renal 41.3% | A498 renal 30.6% | CCRF-CEM leukemia 42.8% | MOLT-4 leukemia 52.8%

CC(=O)c1ccc(-n2c(-c3cc(-c4ccsc4)n[nH]3)n[nH]c2=S)cc1
inactive: HCT-15 colon 96.5% | HT29 colon 94.1% | SNB-75 CNS 91.2% | SNB-19 CNS 101% | U251 CNS 102% | PC-3 prostate 84.3% | SK-MEL-5 melanoma 101% | UACC-62 melanoma 95.9% | LOX IMVI melanoma 99% | SK-MEL-28 melanoma 98.8% | SN12C renal 98.3% | UO-31 renal 89.5% | TK-10 renal 98% | CAKI-1 renal 92.7% | A498 renal 111% | MOLT-4 leukemia 87.6%

COc1ccc(C2=Nn3c(nnc3-c3ccc(Cl)cc3N)SC2)cc1
inactive: HCT-15 colon 96.1% | HT29 colon 110% | SNB-75 CNS 85.4% | SNB-19 CNS 101% | U251 CNS 92.5% | PC-3 prostate 95.1% | SK-MEL-5 melanoma 97.8% | UACC-62 melanoma 86.6% | LOX IMVI melanoma 89.7% | SK-MEL-28 melanoma 97.8% | SN12C renal 99% | TK-10 renal 130% | ACHN renal 97% | CAKI-1 renal 92.9% | A498 renal 118% | CCRF-CEM leukemia 73.2% | MOLT-4 leukemia 101%

COC(=O)CNS(=O)(=O)c1ccc2c(c1)Cc1cc(S(=O)(=O)NCC(=O)OC)ccc1-2
inactive: HCT-15 colon 102% | HT29 colon 112% | SNB-75 CNS 91.6% | SNB-19 CNS 100% | U251 CNS 100% | PC-3 prostate 92.9% | SK-MEL-5 melanoma 98.2% | UACC-62 melanoma 93.3% | LOX IMVI melanoma 97% | SK-MEL-2 melanoma 108% | EKVX NSCLC 99.6% | SN12C renal 97.5% | UO-31 renal 87.1% | TK-10 renal 107% | ACHN renal 102% | CAKI-1 renal 92.1% | A498 renal 106% | CCRF-CEM leukemia 104% | MOLT-4 leukemia 99.8%

CN1CCN(Cc2ccc(NC(=O)c3ccc(C#N)c(C#Cc4cnc(N)c5ncccc45)c3)cc2C(F)(F)F)CC1
inactive: SNB-75 CNS 112% | SNB-19 CNS 115% | U251 CNS 55.6% | PC-3 prostate 81.1% | SK-MEL-5 melanoma 87% | UACC-62 melanoma 58.8% | LOX IMVI melanoma 82.5% | SK-MEL-2 melanoma 72.4% | EKVX NSCLC 96.6% | SN12C renal 86.3% | TK-10 renal 76.9% | CAKI-1 renal 94.1% | A498 renal 89.5% | CCRF-CEM leukemia 27% | MOLT-4 leukemia 59.6%
active: HCT-15 colon 1.93% | HT29 colon 4.28% | UO-31 renal -81.8% | ACHN renal -56.4%

CC[C@H](Nc1nc(N)nc(C2CC2)c1C#N)c1nc2cccc(NCc3ccc(C(=O)NO)cc3)c2c(=O)n1-c1ccccc1
active: SNB-75 CNS -2.59% | SNB-19 CNS 7.25% | U251 CNS -4.25% | SK-MEL-5 melanoma -29.5% | UACC-62 melanoma -19% | LOX IMVI melanoma -89.2% | EKVX NSCLC 0.322% | SN12C renal 9.34% | UO-31 renal -80% | TK-10 renal 5.55% | ACHN renal -21% | CAKI-1 renal -44.5% | A498 renal -8.64% | CCRF-CEM leukemia 8.87% | MOLT-4 leukemia 2.13%
inactive: HCT-15 colon 19% | HT29 colon 13.4% | PC-3 prostate 10.1% | SK-MEL-2 melanoma 26.2%

NC(N)=N/N=C/c1ccccc1
inactive: HCT-15 colon 93.1% | HT29 colon 99.8% | SNB-75 CNS 88.6% | SNB-19 CNS 92.5% | U251 CNS 97.5% | PC-3 prostate 94.1% | SK-MEL-5 melanoma 102% | UACC-62 melanoma 101% | LOX IMVI melanoma 100% | SK-MEL-28 melanoma 100% | SN12C renal 103% | UO-31 renal 88.3% | TK-10 renal 93.5% | CAKI-1 renal 86.9% | A498 renal 97.7% | CCRF-CEM leukemia 84.8% | MOLT-4 leukemia 95%

CN1CCN(Cc2ccc(NC(=O)c3cnc(F)c(C#Cc4cnc(N)c5ncccc45)c3)cc2C(F)(F)F)CC1
active: HT29 colon 6.84% | SK-MEL-5 melanoma 8.81% | UACC-62 melanoma -4.67% | LOX IMVI melanoma 1.54% | SK-MEL-2 melanoma -30.1% | UO-31 renal 7.5% | A498 renal -25.8% | MOLT-4 leukemia 8.73%
inactive: HCT-15 colon 14.9% | SNB-75 CNS 32.7% | SNB-19 CNS 52.8% | U251 CNS 20.8% | PC-3 prostate 29.9% | EKVX NSCLC 23.7% | SN12C renal 11.7% | TK-10 renal 28.7% | ACHN renal 10.1% | CAKI-1 renal 13.1% | CCRF-CEM leukemia 18.2%

Cc1cc(C)c2c(n1)sc1c(Nc3ccc(Cl)cc3Cl)ncnc12
inactive: HCT-15 colon 46.2% | HT29 colon 38.9% | SNB-75 CNS 39.7% | SNB-19 CNS 32.4% | U251 CNS 25% | PC-3 prostate 50.9% | SK-MEL-5 melanoma 25.5% | UACC-62 melanoma 15.6% | LOX IMVI melanoma 10.2% | SK-MEL-28 melanoma 61.4% | SN12C renal 13.5% | TK-10 renal 56.7% | CAKI-1 renal 12.9% | A498 renal 15.6% | CCRF-CEM leukemia 16.1% | MOLT-4 leukemia 11.6%
active: UO-31 renal -8.56%

CC(=O)c1ccc(Nc2nc(Cl)nc(Oc3c(Cl)cccc3Cl)n2)cc1
inactive: HCT-15 colon 89.7% | HT29 colon 73.6% | SNB-75 CNS 75% | SNB-19 CNS 81.9% | U251 CNS 76.9% | PC-3 prostate 72.5% | SK-MEL-5 melanoma 79.1% | UACC-62 melanoma 80.6% | LOX IMVI melanoma 87.9% | SK-MEL-2 melanoma 97.1% | EKVX NSCLC 77.2% | SN12C renal 93.1% | UO-31 renal 77.8% | TK-10 renal 115% | ACHN renal 98.3% | CAKI-1 renal 85.5% | A498 renal 69.3% | CCRF-CEM leukemia 91% | MOLT-4 leukemia 77.1%

N#Cc1nc(-c2ccc(Cl)cc2)cc(-c2ccc(Nc3nc(N4CCCCC4)nc(N4CCCCC4)n3)cc2)c1N
inactive: HCT-15 colon 108% | HT29 colon 113% | SNB-75 CNS 81.5% | SNB-19 CNS 104% | U251 CNS 102% | PC-3 prostate 91.6% | SK-MEL-5 melanoma 97.6% | UACC-62 melanoma 106% | LOX IMVI melanoma 95.8% | SK-MEL-2 melanoma 106% | EKVX NSCLC 91.8% | SN12C renal 104% | UO-31 renal 80% | TK-10 renal 120% | ACHN renal 96.8% | CAKI-1 renal 83.8% | A498 renal 110% | CCRF-CEM leukemia 107% | MOLT-4 leukemia 99.2%
